This is an account of results in the supplement of paper PMC6555819.

This assay has as its system VDR:RXRa (NR concentration 270 nM, RXRa partner concentration 90 nM). Description: PBM binding z-score (relative to random genomic background probes); higher = stronger binding; sequences stand for … in GC…GCGATTGACAGCGTAGAATGAAGG
Here is the method: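 Protein-binding microarray (Agilent 4x180K custom design, double-stranded 60-nt probes: 5' GC cap, 34-nt variable region, 24-nt constant primer region; full probe sequence given). Purified or IVT nuclear receptor:RXRα heterodimers (3:1 NR:RXRα, mostly 270:90 nM) or homodimers were incubated for 1 h in PBS with 2% milk and no ligand, then detected with Alexa488 antibodies. Fluorescence from o1-orientation probes (~5 replicates averaged) was converted to z-scores against 500 random hg19 background probes. Variable regions are seed direct-repeat (DR0–DR5) sites, all their single-nucleotide variants and half-site ablations.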
Regarding ATCTCTAGGTAAAGTTAGTTCAGTGAATGCAAAT, the PBM binding z-score turned out to be 1.42.
For the sequence AGATGTAGGTTATCGGGTCATTCAGTTTGCGCAT, the PBM binding z-score was 5.35.
Under ACTAGCAGGCCATGGGTCACTCAAGATTAGTCCG stands 0.6; under ACAGACAGGTGATGAAGGCAACTCAGGCTATCAT, -0.257; under TCTCGGAGGACACGAAAGGCCAGAGCTCGACATC, -0.308.
Under TAGCCTAGGTCAGGCGGGCCAGTATAGTGTCGGC stands 0.804; under ACTAGCAGGCCAATGGTCACTCAAGATTAGTCCG, -0.614; under CAGCCTAGGTCAGGGCCTGTATAGGAGGAACGTT, -0.0829.
Under CGTCCAAGGTCAATGCTAGGTCAGTCAAAGCATT stands 5.1; under TCACATAGGTAAAGGTGAAAGTCGAACGATATGA, 1.32; under TTACCAAGGTGAGCTGTGGTCGTTGATCCAACTC, -0.311.
CCGTCTGGGGCAAAGGTTACCATACTCAGTACGA had a PBM binding z-score of 1.55.
Take ATCTCTAGGTAGCAAGTTCAGTGAAAGAGAGGAC: the PBM binding z-score amounted to 1.35.
Under TCGATTAGGTTAGTCGGGGCATTCAGCCAACATA stands 2.14; under TCTCGGAGGACACGAAGGTCACAGCTTTCCAGAG, 4.05; under CAGCCTAGGTCAGGGACAGTATAGGAGGAACGTT, 0.484.
Under ACTATTAGTTGACTGAGGGCAACCGATACGACGC stands 2.41; under TCTACTAGGTCAGTTGGTCAGCTAACGAGCTGCC, 0.701.
Under ATACCAAGGCGATCGTGAGGTCGTTGATACTAAC stands 1.51; under CGAACTAGGTCAAGGACAATGAATCTCCGCACGC, 1.49.
For GCGACTGGGGCAAAGCAGGATACCATAAGGTTGG, the PBM binding z-score was -0.613.
To CGTCCAAGGTCAAGGTCAGTGGAAGAGACTCGAA belongs 4.89.
Under CCGACTGGGGCATAAGGTGACCATAAGCCAGCCC stands -0.42; under CCTTACGGGTCACGAGGTTTTAGCACGACGAGCG, 5.64; under TCTGCTAGGTCAAAGATGGTCAGCTAATCTGCTA, 1.68.
In turn, CGTCCAAGGTCATAGGAGGTAAGTGAAGACAGAT returned a PBM binding z-score of 4.61.
As to TCTTGTATATCAATAGAGGTTAAGAAAGTGCGCT, the PBM binding z-score worked out at 2.14.
CGAACTCGGTCATTGACAGGACAGTGAATAGTAA returned a PBM binding z-score of 0.452.
The sequence GCGACTGGGGCATCAGCAGGTTTCCATAACTTAA returned a PBM binding z-score of -0.402.
To CCTTACGAGTCACGAGGTTATAGCACGACGAGCG belongs 1.7; to TCGAGTAGGTTGGTCGGGGCATTCAGCCAACATA, 0.314.
Take TCTAGTTGGTCAAAGGTTACACACTCGAAATGCG: the PBM binding z-score was 3.11.
For ATCTCTAGGTAAAAGTTCAGCGAATCCCGAGGAT, the PBM binding z-score came out at 1.69.
Under TGTCGGAGGACACGAAAGGTCAGAGCTCGACATC stands 3.34; under TCTTGTAGATCAAGCAGGATAAGAAAGCCTGAGT, 0.405.
To CGTCAGAGTTCAACTAAGGTAACGTAAAGCACGC belongs 5.28.
To TCGAGTAGTTTACCAATGGGGCATTCAGCTTTCT belongs -0.0762; to ATATGTAGGTTAGCGGGTCATTCAGTTTGCGCAT, 4.74.
Take GCTAGTTGGTCAGTATAAGGTCACACACCGGTCG: the PBM binding z-score amounted to 3.24.
Under ACTAGCAGGCCAAGGGTCACTCCAGATTAGTCCG stands 2.32.
